# From PMC7862700, “An all-to-all approach to the identification of sequence-specific readers for epigenetic DNA modifications on cytosine”
# Experiments:
# Experiment in all cases: DAPPL (digital affinity profiling via proximity ligation, sequencing); 10 mM Tris-HCl pH 7.5, 50 mM NaCl, 1 mM DTT, 4% glycerol, room temperature, 30 min; GST-TFs on glutathione beads, 16-mer random dsDNA library, 0.1% formaldehyde crosslink after washing; high values mean tight binding
# Conditions in all cases: protein: recombinant; tags: N-terminal GST; dsDNA, one strand shown
# FLI1 = biological target: T1, FLI1 (Homo sapiens, UniProt Q01543 1-452)
# T1 sequence: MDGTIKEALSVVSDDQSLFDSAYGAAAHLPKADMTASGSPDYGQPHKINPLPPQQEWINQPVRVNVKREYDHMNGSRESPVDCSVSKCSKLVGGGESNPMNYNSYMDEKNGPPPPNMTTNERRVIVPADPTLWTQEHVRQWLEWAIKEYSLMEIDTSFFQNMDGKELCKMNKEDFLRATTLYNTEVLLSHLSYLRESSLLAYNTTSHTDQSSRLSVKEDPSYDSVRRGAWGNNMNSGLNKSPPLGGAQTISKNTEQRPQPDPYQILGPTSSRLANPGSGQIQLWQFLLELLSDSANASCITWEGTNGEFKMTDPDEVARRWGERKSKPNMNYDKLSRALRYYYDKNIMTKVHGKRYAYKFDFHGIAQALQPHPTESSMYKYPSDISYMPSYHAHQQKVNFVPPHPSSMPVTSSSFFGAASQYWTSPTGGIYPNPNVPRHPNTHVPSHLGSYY
# Summary of the method: (§1)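 Yeast served to express human transcription factors as GST fusions, which were then captured on glutathione beads and labelled with DNA barcodes. Pooled with a tag-only sample, they were incubated with 200 nmole of a 16-mer random double-stranded DNA library for 30 min at room temperature in Tris/NaCl/DTT/glycerol buffer, washed, crosslinked with 0.1% formaldehyde, ligated by proximity, amplified by PCR and sequenced. Dividing each hexamer's read frequency for a factor by its frequency for the tag-only sample gives the binding signal.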
# ELK1 = biological target: T2, ELK1 (Homo sapiens, UniProt P19419 1-428)
# T2 sequence: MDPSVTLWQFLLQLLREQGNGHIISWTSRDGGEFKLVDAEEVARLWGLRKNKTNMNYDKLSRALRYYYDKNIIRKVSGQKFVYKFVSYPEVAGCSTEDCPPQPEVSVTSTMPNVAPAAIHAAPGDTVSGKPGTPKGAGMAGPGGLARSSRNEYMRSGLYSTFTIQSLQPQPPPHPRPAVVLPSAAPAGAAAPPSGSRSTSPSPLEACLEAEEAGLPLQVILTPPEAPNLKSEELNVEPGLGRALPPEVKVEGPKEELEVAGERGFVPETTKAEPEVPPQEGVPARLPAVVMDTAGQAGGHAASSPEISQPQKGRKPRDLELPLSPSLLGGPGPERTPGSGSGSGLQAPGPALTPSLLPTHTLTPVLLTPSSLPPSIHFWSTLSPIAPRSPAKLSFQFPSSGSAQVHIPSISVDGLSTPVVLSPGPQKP
# Summary of the method: as §1
# GABPA = biological target: T3, GABPA (Homo sapiens, UniProt Q06546 1-454)
# T3 sequence: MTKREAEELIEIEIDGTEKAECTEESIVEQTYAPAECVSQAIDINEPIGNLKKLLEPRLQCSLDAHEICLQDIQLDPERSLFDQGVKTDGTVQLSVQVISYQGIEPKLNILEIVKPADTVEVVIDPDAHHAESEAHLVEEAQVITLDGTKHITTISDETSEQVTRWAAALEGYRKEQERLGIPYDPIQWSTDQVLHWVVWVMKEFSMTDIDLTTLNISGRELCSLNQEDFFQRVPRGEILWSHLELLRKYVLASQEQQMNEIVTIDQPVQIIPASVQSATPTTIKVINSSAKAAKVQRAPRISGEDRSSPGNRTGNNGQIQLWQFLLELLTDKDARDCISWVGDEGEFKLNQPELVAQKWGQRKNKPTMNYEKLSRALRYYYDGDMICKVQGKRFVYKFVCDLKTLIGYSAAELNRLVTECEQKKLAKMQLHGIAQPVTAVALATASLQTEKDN
# Summary of the method: as §1
# ERG = biological target: T4, ERG (Homo sapiens, UniProt P11308 1-479)
# T4 sequence: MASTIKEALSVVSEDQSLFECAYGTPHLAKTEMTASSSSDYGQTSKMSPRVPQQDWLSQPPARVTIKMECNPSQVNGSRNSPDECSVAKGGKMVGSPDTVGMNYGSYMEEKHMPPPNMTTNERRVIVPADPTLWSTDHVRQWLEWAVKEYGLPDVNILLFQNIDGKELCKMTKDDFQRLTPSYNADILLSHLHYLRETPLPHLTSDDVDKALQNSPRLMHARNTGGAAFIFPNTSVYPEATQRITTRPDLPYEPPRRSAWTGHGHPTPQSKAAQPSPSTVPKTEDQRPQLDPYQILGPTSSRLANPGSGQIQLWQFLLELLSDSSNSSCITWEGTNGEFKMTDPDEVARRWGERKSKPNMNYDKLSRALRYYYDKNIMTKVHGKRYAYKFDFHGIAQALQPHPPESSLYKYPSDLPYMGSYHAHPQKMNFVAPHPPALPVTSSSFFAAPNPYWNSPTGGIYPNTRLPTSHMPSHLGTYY
# Summary of the method: as §1
# ELF1 = ELF1 (Homo sapiens, UniProt P32519 1-619)
# Chain of ELF1 (P32519 whole entry): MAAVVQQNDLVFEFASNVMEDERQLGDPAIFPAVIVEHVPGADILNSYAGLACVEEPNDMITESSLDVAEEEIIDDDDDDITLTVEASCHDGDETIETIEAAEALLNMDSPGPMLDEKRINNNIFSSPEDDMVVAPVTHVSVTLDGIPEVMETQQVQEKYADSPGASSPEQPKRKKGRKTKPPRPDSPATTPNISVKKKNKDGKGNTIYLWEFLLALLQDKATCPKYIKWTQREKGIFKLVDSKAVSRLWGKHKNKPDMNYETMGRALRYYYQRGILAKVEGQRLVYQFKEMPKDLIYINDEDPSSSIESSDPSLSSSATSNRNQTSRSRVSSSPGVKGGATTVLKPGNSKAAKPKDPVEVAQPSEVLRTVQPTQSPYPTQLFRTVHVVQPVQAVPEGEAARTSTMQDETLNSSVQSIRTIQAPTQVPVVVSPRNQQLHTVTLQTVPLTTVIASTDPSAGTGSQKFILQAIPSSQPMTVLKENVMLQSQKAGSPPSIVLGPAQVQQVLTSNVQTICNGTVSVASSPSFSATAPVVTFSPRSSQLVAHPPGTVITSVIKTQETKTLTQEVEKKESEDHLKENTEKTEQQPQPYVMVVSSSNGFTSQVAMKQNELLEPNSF
# Summary of the method: as §1
# EHF = biological target: T5, EHF (Homo sapiens, UniProt Q9NZC4 1-300)
# T5 sequence: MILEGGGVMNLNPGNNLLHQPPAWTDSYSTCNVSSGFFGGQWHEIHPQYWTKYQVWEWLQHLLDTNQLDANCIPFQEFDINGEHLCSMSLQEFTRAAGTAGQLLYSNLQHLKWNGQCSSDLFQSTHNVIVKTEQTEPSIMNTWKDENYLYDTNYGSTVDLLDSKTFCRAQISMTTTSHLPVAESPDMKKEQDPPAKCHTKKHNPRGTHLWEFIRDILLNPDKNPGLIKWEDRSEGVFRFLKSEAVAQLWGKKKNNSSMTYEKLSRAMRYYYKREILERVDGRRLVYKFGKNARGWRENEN
# Summary of the method: as §1
# SPI1 = SPI1 (Homo sapiens, UniProt P17947 1-270)
# Summary of the method: as §1
# SPIB = SPIB (Homo sapiens, UniProt Q01892 1-262)
# Chain of SPIB (Q01892 whole entry): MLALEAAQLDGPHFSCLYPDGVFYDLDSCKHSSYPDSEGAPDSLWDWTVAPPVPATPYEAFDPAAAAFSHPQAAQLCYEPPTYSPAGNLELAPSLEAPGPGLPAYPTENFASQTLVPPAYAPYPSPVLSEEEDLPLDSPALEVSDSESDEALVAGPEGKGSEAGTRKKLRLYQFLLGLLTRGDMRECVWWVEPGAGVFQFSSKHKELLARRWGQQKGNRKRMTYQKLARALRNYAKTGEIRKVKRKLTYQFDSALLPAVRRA
# Summary of the method: as §1
# ELK3 = biological target: T6, ELK3 (Homo sapiens, UniProt P41970 1-407)
# T6 sequence: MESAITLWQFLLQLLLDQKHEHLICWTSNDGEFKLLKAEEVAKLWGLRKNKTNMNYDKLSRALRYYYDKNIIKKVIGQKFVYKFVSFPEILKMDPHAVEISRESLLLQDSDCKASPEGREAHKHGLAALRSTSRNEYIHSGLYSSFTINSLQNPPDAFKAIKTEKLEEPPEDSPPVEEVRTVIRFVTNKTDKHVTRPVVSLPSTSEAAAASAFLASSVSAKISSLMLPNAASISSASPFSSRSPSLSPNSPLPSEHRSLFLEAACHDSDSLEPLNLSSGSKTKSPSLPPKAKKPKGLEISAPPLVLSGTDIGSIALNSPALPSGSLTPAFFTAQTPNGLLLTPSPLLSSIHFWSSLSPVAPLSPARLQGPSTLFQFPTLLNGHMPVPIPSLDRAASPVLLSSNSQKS
# Summary of the method: as §1
# FEV = biological target: T7, FEV (Homo sapiens, UniProt Q99581 1-238)
# T7 sequence: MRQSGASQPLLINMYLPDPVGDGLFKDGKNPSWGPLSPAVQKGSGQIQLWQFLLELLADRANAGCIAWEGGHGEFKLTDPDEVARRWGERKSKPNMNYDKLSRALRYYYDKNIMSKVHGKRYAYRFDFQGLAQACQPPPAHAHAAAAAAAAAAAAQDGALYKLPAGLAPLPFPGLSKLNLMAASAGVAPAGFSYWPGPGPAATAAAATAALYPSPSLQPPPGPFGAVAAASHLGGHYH
# Summary of the method: as §1
# ETV5 = ETV5 (Homo sapiens, UniProt P41161 1-510)
# Chain of ETV5 (P41161 whole entry): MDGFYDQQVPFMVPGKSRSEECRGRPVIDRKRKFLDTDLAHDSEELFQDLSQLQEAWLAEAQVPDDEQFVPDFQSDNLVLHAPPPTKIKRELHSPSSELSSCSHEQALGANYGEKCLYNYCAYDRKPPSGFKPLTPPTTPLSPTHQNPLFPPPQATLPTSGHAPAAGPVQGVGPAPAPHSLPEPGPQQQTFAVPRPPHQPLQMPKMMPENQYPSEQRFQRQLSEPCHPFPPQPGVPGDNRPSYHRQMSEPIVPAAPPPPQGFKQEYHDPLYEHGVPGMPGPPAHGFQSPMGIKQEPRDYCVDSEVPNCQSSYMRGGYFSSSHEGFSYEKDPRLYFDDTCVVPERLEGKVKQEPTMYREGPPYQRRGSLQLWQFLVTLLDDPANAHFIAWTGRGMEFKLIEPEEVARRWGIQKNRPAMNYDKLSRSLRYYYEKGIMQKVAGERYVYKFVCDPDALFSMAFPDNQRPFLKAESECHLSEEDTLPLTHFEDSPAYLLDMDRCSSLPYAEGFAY
# Summary of the method: as §1
# SPIC = biological target: T8, SPIC (Homo sapiens, UniProt Q8N5J4 1-248)
# T8 sequence: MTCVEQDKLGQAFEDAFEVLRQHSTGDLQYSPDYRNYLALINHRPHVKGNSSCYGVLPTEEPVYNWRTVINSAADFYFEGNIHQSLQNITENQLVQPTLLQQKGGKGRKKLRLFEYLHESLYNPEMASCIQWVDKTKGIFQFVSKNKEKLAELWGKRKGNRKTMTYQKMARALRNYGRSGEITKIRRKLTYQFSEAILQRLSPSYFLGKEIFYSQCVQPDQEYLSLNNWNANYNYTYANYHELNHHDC
# Summary of the method: as §1
# ELF4 = ELF4 (Homo sapiens, UniProt Q99607 1-663)
# Chain of ELF4 (Q99607 whole entry): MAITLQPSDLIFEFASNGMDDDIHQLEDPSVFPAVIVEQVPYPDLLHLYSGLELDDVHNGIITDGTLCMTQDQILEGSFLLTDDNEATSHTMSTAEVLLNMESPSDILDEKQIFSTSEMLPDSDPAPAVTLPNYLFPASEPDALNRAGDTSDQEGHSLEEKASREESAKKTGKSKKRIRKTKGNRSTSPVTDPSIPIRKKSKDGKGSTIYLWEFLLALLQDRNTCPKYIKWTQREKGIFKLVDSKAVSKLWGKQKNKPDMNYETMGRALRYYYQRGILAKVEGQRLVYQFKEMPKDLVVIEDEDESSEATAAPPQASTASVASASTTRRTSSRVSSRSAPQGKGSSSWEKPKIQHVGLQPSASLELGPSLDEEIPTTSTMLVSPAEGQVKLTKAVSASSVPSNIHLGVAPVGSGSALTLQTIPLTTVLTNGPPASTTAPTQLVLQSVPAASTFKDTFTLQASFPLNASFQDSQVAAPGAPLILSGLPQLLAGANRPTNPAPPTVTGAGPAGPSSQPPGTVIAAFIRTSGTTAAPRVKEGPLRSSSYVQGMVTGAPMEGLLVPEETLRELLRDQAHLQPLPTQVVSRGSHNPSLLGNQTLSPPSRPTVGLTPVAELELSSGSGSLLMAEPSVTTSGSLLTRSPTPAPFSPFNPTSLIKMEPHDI
# Summary of the method: as §1
# ELK4 = biological target: T9, ELK4 (Homo sapiens, UniProt P28324-2 1-405)
# T9 sequence: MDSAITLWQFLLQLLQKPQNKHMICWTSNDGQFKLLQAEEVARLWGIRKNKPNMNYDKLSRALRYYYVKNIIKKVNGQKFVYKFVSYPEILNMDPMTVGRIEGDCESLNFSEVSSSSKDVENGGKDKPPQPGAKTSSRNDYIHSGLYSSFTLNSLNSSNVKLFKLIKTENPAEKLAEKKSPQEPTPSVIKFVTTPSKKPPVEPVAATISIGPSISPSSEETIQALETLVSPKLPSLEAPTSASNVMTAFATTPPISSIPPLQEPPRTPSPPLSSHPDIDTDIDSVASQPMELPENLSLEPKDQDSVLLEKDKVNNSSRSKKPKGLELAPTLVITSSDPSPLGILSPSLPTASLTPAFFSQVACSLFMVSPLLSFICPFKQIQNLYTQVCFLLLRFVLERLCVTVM
# Summary of the method: as §1
# ETV2 = biological target: T10, ETV2 (Homo sapiens, UniProt O00321 1-342)
# T10 sequence: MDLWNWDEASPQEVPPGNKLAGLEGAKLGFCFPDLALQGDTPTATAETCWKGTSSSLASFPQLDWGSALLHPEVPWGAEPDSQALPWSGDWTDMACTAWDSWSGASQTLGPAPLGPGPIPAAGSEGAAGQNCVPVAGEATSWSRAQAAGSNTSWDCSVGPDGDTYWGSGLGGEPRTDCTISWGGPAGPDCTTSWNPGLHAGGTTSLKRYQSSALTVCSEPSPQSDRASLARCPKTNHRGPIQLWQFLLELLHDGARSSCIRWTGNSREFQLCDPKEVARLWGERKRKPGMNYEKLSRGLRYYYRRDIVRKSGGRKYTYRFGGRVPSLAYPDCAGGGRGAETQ
# Summary of the method: as §1
# ELF3 = biological target: T11, ELF3 (Homo sapiens, UniProt P78545 1-371)
# T11 sequence: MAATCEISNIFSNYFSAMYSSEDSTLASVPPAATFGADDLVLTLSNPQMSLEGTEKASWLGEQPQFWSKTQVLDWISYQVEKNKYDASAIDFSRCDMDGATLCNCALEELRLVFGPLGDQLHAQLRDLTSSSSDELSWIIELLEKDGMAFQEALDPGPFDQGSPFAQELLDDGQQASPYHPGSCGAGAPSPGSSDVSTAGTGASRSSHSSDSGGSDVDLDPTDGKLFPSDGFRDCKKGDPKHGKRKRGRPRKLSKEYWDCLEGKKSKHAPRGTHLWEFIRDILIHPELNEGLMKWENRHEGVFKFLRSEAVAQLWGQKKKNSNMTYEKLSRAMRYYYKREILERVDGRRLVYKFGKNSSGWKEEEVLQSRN
# Summary of the method: as §1
# ETV1 = ETV1 (Homo sapiens, UniProt P50549 1-477)
# Chain of ETV1 (P50549 whole entry): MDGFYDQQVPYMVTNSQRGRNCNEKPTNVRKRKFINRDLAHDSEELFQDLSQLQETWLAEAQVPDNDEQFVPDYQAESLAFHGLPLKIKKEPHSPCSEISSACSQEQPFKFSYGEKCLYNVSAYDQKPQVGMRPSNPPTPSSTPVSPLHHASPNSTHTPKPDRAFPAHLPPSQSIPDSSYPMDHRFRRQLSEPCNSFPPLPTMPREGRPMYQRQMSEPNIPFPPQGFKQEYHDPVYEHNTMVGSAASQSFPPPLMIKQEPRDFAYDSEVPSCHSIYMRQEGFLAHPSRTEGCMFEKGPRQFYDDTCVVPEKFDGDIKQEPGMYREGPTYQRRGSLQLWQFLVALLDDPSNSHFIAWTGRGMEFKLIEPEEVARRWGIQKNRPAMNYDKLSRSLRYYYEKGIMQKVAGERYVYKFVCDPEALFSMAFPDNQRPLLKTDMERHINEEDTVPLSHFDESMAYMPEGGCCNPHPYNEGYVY
# Summary of the method: as §1
sequence,measurement,setting,value
CGTACC,binding signal,FLI1,"1.24 fold enrichment (6-mer frequency, TF over GST control)"
same,binding signal,ELK1,"1.15 fold enrichment (6-mer frequency, TF over GST control)"
same,binding signal,GABPA,"1.18 fold enrichment (6-mer frequency, TF over GST control)"
same,binding signal,ERG,"1.12 fold enrichment (6-mer frequency, TF over GST control)"
same,binding signal,ELF1,"1.15 fold enrichment (6-mer frequency, TF over GST control)"
same,binding signal,EHF,"1.15 fold enrichment (6-mer frequency, TF over GST control)"
same,binding signal,SPI1,"1.14 fold enrichment (6-mer frequency, TF over GST control)"
same,binding signal,SPIB,"1.12 fold enrichment (6-mer frequency, TF over GST control)"
same,binding signal,ELK3,"1.21 fold enrichment (6-mer frequency, TF over GST control)"
same,binding signal,FEV,"1.19 fold enrichment (6-mer frequency, TF over GST control)"
same,binding signal,ETV5,"1.17 fold enrichment (6-mer frequency, TF over GST control)"
same,binding signal,SPIC,"1.14 fold enrichment (6-mer frequency, TF over GST control)"
same,binding signal,ELF4,"1.17 fold enrichment (6-mer frequency, TF over GST control)"
same,binding signal,ELK4,"1.18 fold enrichment (6-mer frequency, TF over GST control)"
same,binding signal,ETV2,"1.15 fold enrichment (6-mer frequency, TF over GST control)"
same,binding signal,ELF3,"1.25 fold enrichment (6-mer frequency, TF over GST control)"
same,binding signal,ETV1,"1.26 fold enrichment (6-mer frequency, TF over GST control)"
